Reference: PubChem BioAssay (NCI)
Compounds without any hit were thinned out: in the full panel of roughly 79,000, 15% have a hit. Calls of active or inactive are those of the source. Rule as the data show it: active = growth inhibition above about 70%; inactive = the rest.

Tests used:
[1] = NCI Yeast Anticancer Drug Screen. Data for the rad52 strain (AID 147);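 also: 0% = growth of vehicle-treated control cultures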; conditions: S. cerevisiae rad52 mutant growth inhibition, active compounds read high
Procedure, shortened: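 Compounds are applied to a genetically defined yeast strain lacking normal DNA damage repair, and inhibition of growth is expressed relative to cultures given vehicle only.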

[2] = NCI Yeast Anticancer Drug Screen. Data for the wt1 strain (AID 149);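 also: 0% = growth of vehicle-treated wt1 cultures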; conditions: S. cerevisiae wt1 strain (SPY 50644) growth inhibition, active compounds read high
Procedure, shortened: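 wt1 yeast, compound-treated; % growth inhibition vs vehicle control.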

[3] = NCI Yeast Anticancer Drug Screen. Data for the rad50EPP+ strain (AID 151);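 also: 0% = growth of vehicle-treated control cultures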; conditions: S. cerevisiae rad50 mutant strain, active compounds read high
Procedure, shortened: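 Compounds were applied to the rad50EPP+ yeast strain, which bears a defined DNA repair alteration, and growth inhibition was determined relative to vehicle-treated cultures.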

[4] = NCI Yeast Anticancer Drug Screen. Data for the mgt1 strain (AID 153); conditions: S. cerevisiae mgt1 mutant growth inhibition, active compounds read high
Procedure, shortened: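 Strain: mgt1 yeast, one of a set carrying defined DNA damage repair or cell cycle control alterations. Compound-treated growth compared with vehicle.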

[5] = NCI Yeast Anticancer Drug Screen. Data for the rad50 strain (AID 155);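 also: 0% = growth of vehicle-only cultures of the same strain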; conditions: S. cerevisiae rad50 strain growth inhibition, active compounds read high
Procedure, shortened: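 Genetically altered yeast (DNA repair pathway); compound treatment; growth inhibition vs vehicle ctrl.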

[6] = NCI Yeast Anticancer Drug Screen. Data for the mec2-1 strain (AID 157); conditions: S. cerevisiae mec2-1 strain, active compounds read high
Procedure, shortened: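 Strain: mec2-1 (DNA repair/cell cycle alteration). Compound exposure, then growth measured; inhibition expressed relative to vehicle.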

[7] = NCI Yeast Anticancer Drug Screen. Data for the rad14 strain (AID 159);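 also: 0% = growth of vehicle-treated control cultures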; conditions: S. cerevisiae rad14 strain growth inhibition, active compounds read high
Procedure, shortened: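 Test compounds were applied to a repair-deficient yeast strain. Its growth was then compared with that of cultures given vehicle alone, and inhibition was expressed relative to those controls.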

[8] = NCI Yeast Anticancer Drug Screen. Data for the sgs1 mgt1 strain (AID 161);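 also: 0% = growth of cultures given vehicle only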; conditions: S. cerevisiae sgs1 mgt1 strain, active compounds read high
Procedure, shortened: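 Mutant yeast exposed to compound; growth scored against vehicle-only wells.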

[9] = NCI Yeast Anticancer Drug Screen. Data for the CLN2oe strain (AID 163);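 also: 0% = growth of vehicle-only control cultures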; conditions: S. cerevisiae CLN2oe strain, active compounds read high
Procedure, shortened: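 Growth of a genetically modified yeast strain is measured after compound exposure and compared with cultures given vehicle alone.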

[10] = NCI Yeast Anticancer Drug Screen. Data for the cln2 rad14 strain (AID 165);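 also: 0% = growth equal to vehicle treated cultures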; conditions: S. cerevisiae cln2 rad14 strain, active compounds read high
Procedure, shortened: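 Compounds are applied to the cln2 rad14 yeast strain, and growth is then compared with that of vehicle-treated cultures to give inhibition.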

[11] = NCI Yeast Anticancer Drug Screen. Data for the bub3 strain (AID 167); conditions: S. cerevisiae bub3 mutant strain, active compounds read high
Procedure, shortened: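 Yeast carrying a defined mutation is treated with each compound, and growth is compared with that of vehicle-exposed cells to give inhibition.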

[12] = NCI Yeast Anticancer Drug Screen. Data for the wt2 strain (AID 169);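 also: 0% = growth of vehicle-treated yeast cultures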; conditions: S. cerevisiae wt2 strain growth inhibition, active compounds read high
Procedure, shortened: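 This strain belongs to a panel of yeast strains with defined genetic alterations in DNA damage repair or cell cycle control. Compounds are applied, and growth inhibition is measured against vehicle-treated cultures.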

[13] = NCI Yeast Anticancer Drug Screen. Data for the mlh1 strain (AID 171);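 also: 0% = growth of vehicle-treated control cultures of the same strain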; conditions: S. cerevisiae mlh1 strain growth inhibition, active compounds read high
Procedure, shortened: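 Growth of the mutant yeast strain after compound exposure, expressed as inhibition relative to vehicle-only controls.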

[14] = NCI Yeast Anticancer Drug Screen. Data for the sgs1 strain (AID 173);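 also: 0% = growth of vehicle-only control cultures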; conditions: S. cerevisiae sgs1 mutant, active compounds read high
Procedure, shortened: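 Growth of a yeast strain bearing a defined genetic alteration is measured after compound treatment. Inhibition is expressed relative to vehicle-only controls.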

[15] = NCI Yeast Anticancer Drug Screen. Data for the mlh1 rad18 strain (AID 175); conditions: S. cerevisiae mlh1 rad18 strain growth inhibition, active compounds read high
Procedure, shortened: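 Read-out is yeast growth inhibition, calculated against vehicle-only controls. The compound was applied to a strain engineered with DNA damage repair alterations.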

[16] = NCI Yeast Anticancer Drug Screen. Data for the rad18 strain (AID 177); conditions: S. cerevisiae rad18 mutant growth inhibition, active compounds read high
Procedure, shortened: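 Growth of the mutant yeast strain after compound exposure, normalised to vehicle-only cultures.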

[17] = at 5.0 µM (retest, dose inferred, filed as 0.5)
[18] = at 50.0 µM (retest, dose inferred, filed as 5.0)

Measured: growth inhibition

O=C(O)c1cccc(-c2c3ccc(=O)cc-3oc3cc(O)ccc23)c1
inactive: [1]; at 1.2 µM -4% | [1]; at 3.7 µM 26% | [1]; at 11.0 µM 23% | [1]; at 33.0 µM 62% | [2]; at 1.2 µM -10% | [2]; at 3.7 µM -5% | [2]; at 11.0 µM 18% | [3]; at 1.2 µM -10% | [3]; at 3.7 µM 3% | [3]; at 11.0 µM 1% | [3]; at 33.0 µM -2% | [3]; at 100.0 µM 25% | [4]; at 1.2 µM 21% | [4]; at 3.7 µM 12% | [4]; at 11.0 µM 43% | [5]; at 1.2 µM 9% | [5]; at 3.7 µM 13% | [5]; at 11.0 µM 22% | [5]; at 33.0 µM 65% | [5]; at 50.0 µM 63.6% | [6]; at 1.2 µM 14% | [6]; at 3.7 µM 14% | [6]; at 11.0 µM 36% | [6]; at 50.0 µM 23.1% | [7]; at 1.2 µM -29% | [7]; at 3.7 µM -20% | [7]; at 11.0 µM 2% | [8]; [17] 0% | [8]; [18] 39% | [8]; at 50.0 µM 54.2% | [9]; at 1.2 µM 11% | [9]; at 3.7 µM -13% | [9]; at 11.0 µM -4% | [9]; at 33.0 µM 61% | [10]; [17] 33% | [10]; [18] 69% | [10]; at 50.0 µM 51% | [11]; at 1.2 µM 10% | [11]; at 3.7 µM 29% | [11]; [17] 53% | [11]; at 11.0 µM 49% | [11]; [18] 69% | [11]; at 50.0 µM 62.9% | [12]; at 1.2 µM -33% | [12]; at 3.7 µM -31% | [12]; at 11.0 µM -1% | [13]; at 1.2 µM -23% | [13]; at 3.7 µM -6% | [13]; at 11.0 µM 39% | [14]; at 1.2 µM 16% | [14]; at 3.7 µM 35% | [14]; at 11.0 µM 44% | [15]; at 50.0 µM 47.8% | [16]; at 1.2 µM -3% | [16]; at 3.7 µM 6% | [16]; at 11.0 µM 41%
active: [1]; at 100.0 µM 85% | [2]; at 33.0 µM 77% | [2]; at 100.0 µM 96% | [4]; at 33.0 µM 80% | [4]; at 100.0 µM 97% | [5]; [17] 90% | [5]; [18] 99% | [5]; at 100.0 µM 90% | [6]; [17] 94% | [6]; at 33.0 µM 84% | [6]; [18] 99% | [6]; at 100.0 µM 96% | [7]; at 33.0 µM 71% | [7]; at 100.0 µM 95% | [9]; at 100.0 µM 96% | [11]; at 33.0 µM 79% | [11]; at 100.0 µM 92% | [12]; at 33.0 µM 76% | [12]; at 100.0 µM 95% | [13]; at 33.0 µM 78% | [13]; at 100.0 µM 93% | [14]; at 33.0 µM 83% | [14]; at 100.0 µM 92% | [15]; [17] 94% | [15]; [18] 99% | [16]; at 33.0 µM 71% | [16]; at 100.0 µM 89%
